Test results from PubChem BioAssay AID1851 (National Center for Advancing Translational Sciences (NCATS), 2009).
Hit rate of the full screen: of about 16,000 compounds, about 2,600 (16%) were called active. Not shown: some 20% with an inconclusive outcome. The call rests on the fitted dose curve; in most records, active means well fitted curve in the direction sought with a large enough effect; inconclusive means small, poorly fitted or top-dose-only effect, or effect the other way; inactive means no such curve, though single readings can be large or run the other way. Not all results are given here.

These compounds were tested against Cytochrome P450 2D6 (Homo sapiens) (UniProt P10635) (assay: Cytochrome panel assay with activity outcomes). Conditions: recombinant CYP, pro-luciferin dealkylation, luminescence, p450-cyp2d6; series mostly up to 57.1 µM; activity, negative = inhibition: at the top concentration.
Sequence of Cytochrome P450 2D6 (Homo sapiens) (P10635 whole entry, looked up): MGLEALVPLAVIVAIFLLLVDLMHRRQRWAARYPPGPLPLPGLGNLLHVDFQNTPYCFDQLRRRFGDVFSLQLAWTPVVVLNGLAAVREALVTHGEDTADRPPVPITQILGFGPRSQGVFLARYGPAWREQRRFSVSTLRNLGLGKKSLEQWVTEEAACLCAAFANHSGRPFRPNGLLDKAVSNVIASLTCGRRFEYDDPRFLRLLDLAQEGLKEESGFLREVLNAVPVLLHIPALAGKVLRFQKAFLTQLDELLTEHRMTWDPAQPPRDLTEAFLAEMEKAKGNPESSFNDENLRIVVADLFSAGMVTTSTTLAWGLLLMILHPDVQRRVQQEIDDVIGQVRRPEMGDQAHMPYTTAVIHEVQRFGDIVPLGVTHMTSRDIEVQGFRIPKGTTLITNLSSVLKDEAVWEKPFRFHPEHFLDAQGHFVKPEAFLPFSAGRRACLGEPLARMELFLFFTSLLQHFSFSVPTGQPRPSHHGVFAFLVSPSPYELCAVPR
On the % scale 0 is the no-effect control and ±100 the full control effect.

activity, negative = inhibition, inactive:
N#Cc1cccc(-c2nc3cnc(N4CCOCC4)nc3n(C3CC3)c2=O)c1 3.06%, COC(=O)COc1ccc2c(-c3cccc([N+](=O)[O-])c3)cc(=O)oc2c1 -14.7%, CCN1C(=O)[C@@H]2[C@H]3C(=CC[C@@H]2C1=O)C1(OCCCO1)[C@H]1O[C@@H]1[C@H]3O -15.6% [at 11.4 µM], Nc1c(-c2cccs2)cnn1-c1nc(-c2ccc(F)cc2)cs1 14.5%, Cc1ccc(NC(=O)c2cccc(N(C)C)c2)cc1NC(=O)c1ccc(O)cc1 -8.94%, O=C1c2ccccc2-c2ccc(NC(=O)[C@H]3CCCC[C@@H]3C(=O)O)cc21 -8.68% [at 11.4 µM], O=C(O)/C=C\C(=O)Nc1ncn[nH]1 3.54% [at 11.4 µM], COc1ccccc1C(OC(=O)c1cccs1)C(=O)NCC1CCCO1 (stereo unspecified) -3.85%, CCOC(=O)N1CCN(C(=O)c2ccc3c(=O)n(-c4ccc(OC)cc4)c(=S)[nH]c3c2)CC1 -7%, C[C@H](c1ccccc1)N1C(=O)[C@H]2[C@@H]3[C@H](O)[C@H](O)CC(=O)[C@H]3CC[C@H]2C1=O 4.75% [at 11.4 µM], COc1ccc2c(c1OC)C(=O)O[C@@H]2[C@H]1c2c(cc3c(c2OC)OCO3)CCN1C 0.746%, O=S1(=O)CCN(c2ccccc2CC(c2c[nH]c3ccccc23)c2c[nH]c3ccccc23)CC1 -18% [at 11.4 µM], Cn1c(=O)c2[nH]c(-c3ccccc3)nc2n(C)c1=O 7.89%, CC(=O)c1c(O)c(C)c(-c2ccccc2)n(-c2ccccc2)c1=O 14.1%, COCC(=O)N1CCC2(CC1)CCN(c1cccc(-c3ccccc3)c1)CC2 -17.3%, O=C(c1ccccc1)c1c[nH]c(C(=O)NCCCN2CCOCC2)c1 -45.7%, O=C(c1csnn1)N1CCC2(CCN(Cc3nccs3)CC2)CC1 2.94%, Cc1ccc(NC(=O)/C(=C\c2cccnc2)NC(=O)c2ccco2)cc1 -15.6%, CN(C)CC(O)COc1cccc(OCC(O)CN(C)C)c1 (stereo unspecified) -5.6%, c1ccc2nc(C3=NCCN3)cnc2c1 -1.42%, CN1CCCC2(CCN(S(=O)(=O)c3ccccc3)CC2)C1 -20.3%, N#CC(c1ccccc1F)(c1ncc(C(F)(F)F)cc1Cl)N1CCOCC1 (stereo unspecified) -15.7%, CC1(C)OC(C(N)=O)C(C(N)=O)O1 (stereo unspecified) 1%, CC(=O)N1CCC2(CCCN(c3ccccc3)C2)CC1 -9.94%, c1c[nH]c(CN2CCOCC2)n1 -10.1% [at 11.4 µM], OCCCNCc1ccccn1 12.8% [at 11.4 µM], COc1ccc(S(=O)(=O)N(C)CC(=O)NCc2ccco2)cc1 -21.7%, Cc1c(NC(=O)NC(C)N2C(=O)C3C4C=CC(C4)C3C2=O)c(=O)n(-c2ccccc2)n1C (stereo unspecified) 2.58%, COC(=O)c1ccc(Oc2coc3cc(OCc4cnn(-c5ccccc5)c4)ccc3c2=O)cc1 7.36%, COCCCNC(=O)/C=C/c1cccc(Cl)c1 -6.77%, CCn1c(-c2nonc2NC(=O)c2ccccc2)nc2ccccc21 25.6%, NC(=O)CNC(=O)[C@@H]1CC2(CC(c3ccccc3)=NO2)CN1C(=O)c1ccc(Br)cc1 (stereo partly specified) -20%, COc1ccc(NC(=O)COC(=O)Cn2c(C)nc3ccccc32)cc1OC 16.2%, CC(C)CO/N=C1/C[C@@H](O)[C@@H](O)[C@@H]2[C@@H]3C(=O)N(C[C@@H]4CCCO4)C(=O)[C@H]3CC[C@H]12 -1.45% [at 11.4 µM], O=C(N/N=C/c1ccncc1)c1cc2c(ccc3ccccc32)o1 -14.2%, CCS(=O)(=O)N1CCC(C(=O)NCc2cccnc2)CC1 -6.02%, O=C(c1cccc(F)c1)N1CCC2(CCCN(c3ccccc3)C2)CC1 -3.85%, COc1cccc(C(=O)Nc2ccc(-c3nnc(-c4ccco4)o3)cc2)c1 3.61%, Cc1cc2nnc(SCC(=O)OC(C)C)n2c2ccccc12 -7.14%, COc1ccc(-c2cc(C(F)(F)F)nc(N3CCCCC3)n2)cc1OC -22.7%, CO[C@@H]1COC(=O)[C@H](C)NC(=O)C/C=C\[C@@H](C)[C@@H](NS(=O)(=O)c2ccc(C)cc2)COC(=O)C/C=C\[C@@H]1C 5.57% [at 11.4 µM], CCCCSc1nnc(-c2cc3c(C(F)(F)F)nn(C)c3s2)n1C -3.58%, COC(=O)[C@@]1(Cc2ccc(F)cc2)[C@H]2c3cc(C(=O)N4CCCC4)n(Cc4cccc5ccccc45)c3C[C@H]2CN1C(=O)c1ccccc1 -0.395%

AC50, active:
CCCN1C2=NCCCN2c2ccccc21 7.08 µM, c1ccc(-c2nc(NCCCn3ccnc3)c3oc4ccccc4c3n2)cc1 2 µM, COc1ccc(C(O)c2nccn2Cc2ccccc2)cc1 (stereo unspecified) 10 µM, Nc1cc(Cl)ccc1Oc1ccc(Cl)cc1 15.8 µM, c1ccc(CN2CC[C@@H](CNc3ncnc4ccccc34)C2)cc1 0.794 µM, COc1ccc(CNc2ccnc(-c3ccc(N(C)C)cc3)n2)c(OC)c1 12.6 µM, O=S(=O)(Nc1ccc(Cc2ccncc2)cc1)c1cccs1 0.355 µM, CN(C)c1ccc(-c2nc(NCc3cccnc3)c3ccccc3n2)cc1 7.94 µM
